Data on 40 compounds can be found in PubChem BioAssay AID1224853 (National Center for Advancing Translational Sciences (NCATS), 2016).

Records with an inconclusive call do not appear. A number with no mark means an inactive call. Calls of active or inactive are those of the source. Calls come from the whole dose curve; as a rule, active = well fitted inhibition curve with a large enough effect; inconclusive = small, poorly fitted or top-dose-only effect; inactive = no such curve, though single readings can be large or run the other way.

This assay in a line: Confirmation assay for measurement of the activity of small molecule inhibitors on Zika virus induced Caspase-3 activity in human astrocytoma cells. The conditions noted are these: SNB-19 ZIKV-induced caspase-3/7, luminescence, 6 h; series mostly up to 46.1 µM; activity change, negative = inhibition: at the top concentration. The text has this:
National Center for Advancing Translational Sciences [NCATS] Johns Hopkins University School of Medicine Florida State University Assay Overview: Increase in the Caspase-3 activity indicates an activation of apoptosis cell death pathway caused by Zika virus infection in certain types of neuronal cells including human neural progenitor cells (hNPCs), astrocytes, and astrocytoma cell line (SNB-19). This cell-based caspase-3 activity assay measures the increased caspase-3 activity in the astrocytoma cell line (SNB-19) after a 6-hour Zika virus infection with a luminescence readout. A decrease in the luminescence signal in this assay by small molecule treatment indicates an inhibitory effect of that small molecule on the Zika virus induced caspase-3 activity that may correlate with its effect on reduction of Zika virus caused cell death.
Assay Protocol Summary: The medium for SNB-19 cells is composed of RPMI 1640 (ATCC, Cat.# 30-2001), 10% fetal bovine serum (FBS) (GE healthcare Life Sciences, Cat.# SH30071.03), and 1% Pen/Strep (Gibco, Cat.# 15140-122). A Caspase-Glo 3/7 assay kit (catalog number G8092; Promega, Madison, WI) was used to detect caspase-3 activity induced by Zika virus infection in human cells. The reagent mixture was reconstituted as described in the protocol from the manufacturer. Polystyrene tissue culture treated and PDL coated white plates were obtained from Greiner Bio-One (Monroe, NC). Cells were seeded in 384- or 1536-well assay plates and cultured at 37 C with 5% CO2 for 16 to 20 hours. The typical cell seeding density in the 1536-well plate assay is 250 cells/well in 3ul medium for SNB-19 cells in tissue culture treated plates. Compounds were added to cells and incubated for one hour before addition of ZIKV solution to cells (2 FFU/cell). After incubation at 37 C with 5% CO2 for 6 hours, the reagent mixture of Caspase-Glo 3/7 assay kit was added to each well, followed by incubation at room temperature for 30 minutes. The luminescence intensity of the assay plates was measured using a ViewLux plate reader (PerkinElmer). Data were normalized by using the cell-containing wells without ZIKV as a negative control (0% induction of caspase 3/7 activity) and wells containing ZIKV infected cells (Caspase-3 activity induced) as a positive control (100% induction of caspase 3 activity). The percentage inhibitions of the increased Caspase-3 activity by small molecule inhibitors were then calculated.
In the case of `CC1(C)Cc2c(sc(NC(=S)NC(=O)c3ccccc3)c2C(=O)O)CO1`, the “activity change, negative = inhibition” value was -0.0994%.

For the compound `COc1ccc(NC(=O)/C=C/c2ccc(Cl)cc2)cc1`, the Potency was 3.46 µM (active).

Regarding `C=CCCCCCCCCC(=O)O`, the “activity change, negative = inhibition” value is -5.82%.

As to `O=C(C=CC=Cc1ccc2c(c1)OCO2)N1CCCCC1`, the Potency was 19.5 µM (active).

On to `CC(=C(CCOC(=O)C(C)C)SSC(CCOC(=O)C(C)C)=C(C)N(C=O)Cc1cnc(C)nc1N)N(C=O)Cc1cnc(C)nc1N`, for which the “activity change, negative = inhibition” value is -17%.

As for `CC(C)(C)OC(=O)CN(Cc1ccc(Cl)cc1)Cc1ccc([N+](=O)[O-])s1`, the “activity change, negative = inhibition” value is -11.8% [at 88.3 µM].

With `COc1cc(NC(C)CCCN)c2ncccc2c1` (stereo not given), the “activity change, negative = inhibition” value is 20.7%.

Take `CCCCC1C(=O)N(c2ccccc2)N(c2ccc(O)cc2)C1=O` (stereo not given): the “activity change, negative = inhibition” value is 22.7%.

As for `CC=CC[C@@H](C)C(=O)[C@H]1C(=O)N[C@@H](C(C)C)C(=O)N(C)CC(=O)N(C)[C@@H](CC(C)C)C(=O)N[C@@H](C(C)C)C(=O)N(C)[C@@H](CC(C)C)C(=O)N[C@@H](C)C(=O)N[C@H](C)C(=O)N(C)[C@@H](CC(C)C)C(=O)N(C)[C@@H](CC(C)C)C(=O)N(C)[C@@H](C(C)C)C(=O)N1C`, the “activity change, negative = inhibition” value was 9.07%.

Turning to `OCc1ccc(-c2ccc(-c3ccc(CO)s3)o2)s1`, the Potency is 0.218 µM (active).

As for `CC1=C(CO)C(=O)O[C@@H]([C@@H](C)[C@H]2CC[C@H]3[C@@H]4C[C@H]5O[C@]56[C@@H](O)C=CC(=O)[C@]6(C)[C@@H]4CC[C@]23C)C1`, the “activity change, negative = inhibition” value is -1.09%.

With `Cc1oncc1C(=O)Nc1ccc(C(F)(F)F)cc1`, the Potency was 3.08 µM (active).

With `CN1CC(=O)N2C(Cc3c([nH]c4ccccc34)[C@H]2c2ccc3c(c2)OCO3)C1=O` (stereo not given in full), the “activity change, negative = inhibition” value is 1.76%.

With `Cc1cc(O)c2c(c1)C(=O)c1cc(O)cc(O)c1C2=O`, the Potency was 4.89 µM (active).

Turning to `c1ccc2[nH]c(-c3cscn3)nc2c1`, the Potency was 12.3 µM (active).

Turning to `O=C(c1ccccc1)c1ccc2n1CCC2C(=O)O` (stereo not given), the Potency is 17.3 µM (active).

On to `CN(C)CCCSc1ccccc1NC(=O)/C=C/c1ccccc1`, for which the Potency was 8.69 µM (active).

In the case of `Cc1c(N)c(=O)n(-c2ccccc2)n1C`, the “activity change, negative = inhibition” value is 0.521%.

`CCCC(=O)OC[C@@H](OC(=O)CCC)[C@@H](OC(=O)CCC)[C@H](Cn1c2nc(=O)[nH]c(=O)c-2nc2cc(C)c(C)cc21)OC(=O)CCC`: the “activity change, negative = inhibition” value was -15.1%.

With `CN(C)c1ccc(/C=C2\C(=O)Nc3ccccc32)cc1`, the Potency is 10.9 µM (active).

For `O=C(Nc1cc2cc[nH]c2cn1)c1ccccc1`, the Potency is 4.35 µM (active).

Take `CN(C)c1ccc2cc(C(=O)N[C@@H](CCCN=C(N)CCl)C(=O)NCc3ccccc3)ccc2c1`: the “activity change, negative = inhibition” value was -11.2%.

For the compound `Clc1ccccc1-c1nc(-c2ccncc2)no1`, the Potency is 7.74 µM (active).

Take `COCCn1c2c([n+](Cc3cnccn3)c1C)C(=O)c1ccccc1C2=O`: the Potency was 4.89 µM (active).

Regarding `O=c1c2ccccc2nc2n1CCc1c-2[nH]c2ccccc12`, the Potency was 4.89 µM (active).

With `O=C(Oc1ccccc1)c1cccc(C(=O)Oc2ccccc2)c1`, the Potency is 4.47 µM (active).

As for `O=C(OCc1ccccc1)c1ccc(O)cc1`, the Potency was 19.5 µM (active).

Take `CC(C(=O)O)c1ccc(C(=O)c2cccs2)cc1` (stereo not given): the Potency was 17.3 µM (active).

In the case of `COc1ccc(-c2cc(=S)ss2)cc1`, the Potency is 15.5 µM (active).

On to `O=C1C(Cl)=C(NCCN2CCOCC2)C(=O)c2ncccc21`, for which the Potency was 5.48 µM (active).

On to `Nc1ccc(O)c(C(=O)O)c1`, for which the “activity change, negative = inhibition” value was -11.2%.

Consider `Cc1[nH]c(C=C2C(=O)Nc3ccccc32)c(C)c1CCC(=O)O`, for which the “activity change, negative = inhibition” value is 0.798%.

Regarding `CO[C@H]1C(=O)[C@]2(C)[C@@H](OC)C[C@H]3OC[C@@]3(OC(C)=O)[C@H]2[C@H](OC(=O)c2ccccc2)[C@]2(O)C[C@H](OC(=O)[C@H](O)[C@@H](NC(=O)OC(C)(C)C)c3ccccc3)C(C)=C1C2(C)C`, the “activity change, negative = inhibition” value is 15.9%.

`COc1cc2nc(N3CCN(C(=O)C4CCCO4)CC3)nc(N)c2cc1OC` (stereo not given): the Potency is 17.3 µM (active).

On to `Nc1ccc(N=Nc2ccccc2)c(N)n1`, for which the Potency is 12.3 µM (active).

Take `O[C@@H](COc1cccc2ncccc12)CN1CCN(C2c3ccccc3[C@@H]3[C@H](c4ccccc42)C3(F)F)CC1` (stereo not given in full): the “activity change, negative = inhibition” value is -9.17%.

With `CC(C)(C)COc1ccc(-n2cc(C(=O)O)cn2)cc1C#N`, the Potency was 25.1 µM (active).

On to `COc1ccc(-c2coc3cc(O)ccc3c2=O)cc1`, for which the Potency is 15.5 µM (active).

As to `COc1cccc(-c2cc(=O)c3ccccc3o2)c1N`, the Potency is 7.74 µM (active).

For the compound `O=C(O)c1cc([N+](=O)[O-])ccc1NCCCc1ccccc1`, the Potency is 19.5 µM (active).
